Data on 10 compounds can be found in PubChem BioAssay (NCATS).

A number with no mark means an inactive call. Records with an inconclusive call do not appear. Some of the results follow. Active and inactive are the calls of the source. Unless noted, calls come from the whole dose curve; as a rule, active = well fitted curve in the direction sought with a large enough effect; inconclusive = small, poorly fitted or top-dose-only effect, or another doubt; inactive = no such curve, though single readings can be large; an effect the other way counts as inactive or inconclusive.

The target of assay [1] is Tumor susceptibility gene 101 protein (Homo sapiens) (UniProt Q99816). Briefly: qHTS Assay for Iinhibitors of HIV-1 Budding by Blocking the Interaction of PTAP/TSG101: Hit Validation (AID 651600). Note: potency is the fitted concentration of half-maximal effect; nearly all actives have a fitted effect of over 70% in size. An outline of the steps: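 Fluorescence polarization binding assay: Tsg101 binding domain (10 uM final) pre-dispensed with compounds, then FITC-labeled PTAP-motif peptide (50 nM final) added; 20 min at r.t. in HEPES pH 7.5 buffer with NaCl, Tween 20, EDTA, TCEP.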
A general note: In qHTS, concentration-response curves come from the screen itself.

The target of assay [2] is Rap guanine nucleotide exchange factor 3 (Homo sapiens) (UniProt O95398). Briefly: Confirmatory qHTS for agonist of cAMP-regulated guanine nucleotide exchange factor 3 (EPAC1) (AID 1645881).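 Note: EPAC1 catalysed release of BODIPY-GDP from Rap1B seen as fluorescence loss; 100% = effect of cAMP agonist control; nearly all actives have a fitted effect of over 75% in size.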
The target of assay [3] is Rap guanine nucleotide exchange factor 4 (Homo sapiens) (UniProt Q8WZA2). Briefly: Confirmatory qHTS for agonist of cAMP-regulated guanine nucleotide exchange factor 4 (EPAC2) (AID 1645884).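 Note: nucleotide exchange releases bodipy-GDP from Rap1 and this lowers its fluorescence; % is set by controls: 0 for no effect and ±100 for the full control effect; nearly all actives have a fitted effect of over 65% in size.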
The target is the same in assay [4]. Briefly: Confirmatory qHTS for antagonist of cAMP-regulated guanine nucleotide exchange factor 4 (EPAC2) (AID 1645885). For activity change, negative = inhibition: % is set by controls: 0 for no effect and ±100 for the full control effect. Note: nearly all actives have a fitted effect of over 25% in size. Note: potency is the fitted concentration of half-maximal effect.
The target of assay [5] is Rap guanine nucleotide exchange factor 3 (Homo sapiens) (UniProt O95398). Briefly: Counterscreen qHTS for antagonist of cAMP-regulated guanine nucleotide exchange factor 3 (EPAC1) (AID 1645888).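 Note: fluorescence loss as bound BODIPY-GDP is released from Rap1B; % of control where 0% means no effect.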 An outline of the steps:
(§1)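 Rap1B–BODIPY-GDP (250 nM) with 50 uM GDP; compounds pin-transferred to 9.74 nM–152 uM final (activator) or from 7.32 nM upwards (inhibitor). Fluorescence Ex/Em 480/540 nm read at 5 and 30 min, then after adding cAMP or buffer, at room temperature.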
A general note: The purpose of a counterscreen is to sort out artefacts and off-target activity.

Assay [6] shares this target. Briefly: Counterscreen qHTS for agonist of cAMP-regulated guanine nucleotide exchange factor 3 (EPAC1) (AID 1645889). Note: % of control where 0% means no effect; nearly all actives have a fitted effect of over 40% in size. An outline of the steps: as §1
For assay [7], the target named is Lethal(3)malignant brain tumor-like protein 1 (Homo sapiens) (UniProt Q9Y468). Put plainly: qHTS Assay for the Inhibitors of L3MBTL1: Hit Validation (AID 540279). Note: potency is the fitted concentration of half-maximal effect; nearly all actives have a fitted effect of over 70% in size. The note with it: L3MBTL1 methyl-lysine binding inhibition, biochemical qHTS. An outline of the steps: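 L3MBTL1 (50 nM final) preformed 30 min with biotinylated H3(1-15)K9me1 peptide (75 nM), then compound 30 min at room temperature. Streptavidin donor and nickel chelate acceptor AlphaScreen beads (10 ug/mL each final) added for 30 min before read.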

Assay [8] in a line: qHTS Assay for the Inhibitors of L3MBTL1: Hit Validationin AlphaScreen Counterscreen (AID 602224). Note: 0% is about no effect. An outline of the steps:
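Primary-screen actives were tested against a bead-bridging control: 1 nM biotinylated His6 joined streptavidin donor and nickel acceptor beads (10 ug/mL each). Incubations were 15 min with compound, then 30 min with beads, both at room temperature.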

Assay [9] is described as follows: AP1 Signaling Pathway (AID 357; active = well fitted curve in either direction with a large enough effect, not every such curve was filed as active;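 note: ME-180 reporter cells stimulated with EGF at its EC50 level; % is set by controls: 0 for no effect and ±100 for the full control effect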). The note with it: ME-180 AP-1-bla reporter, EGF-induced, beta-lactamase ratio, 5 h; at 7.69 µM (top of the series) unless noted. The essentials:
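AP-1-bla ME-180 cells, Opti-MEM + 0.5% dialyzed FBS, plated overnight 37 °C. Cpd titration + EC50 EGF, 5 h 37 °C. CCF4 2.5 h RT; ex 405, em 460/530 ratio → %activity, AC50.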

Assay [10] is described as follows: NFAT Signaling Pathway (AID 444; active = well fitted curve in either direction with a large enough effect, not every such curve was filed as active;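 note: carbachol stimulus at about its EC50 of 1 µM final; % is set by controls: 0 for no effect and ±100 for the full control effect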). The following applies: Jurkat NFAT-bla M1, carbachol, beta-lactamase ratio, 5 h; at 7.69 µM (top of the series) unless noted. The essentials:
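Jurkat cells with NFAT-driven β-lactamase reporter and co-expressed M1 receptor, stimulated with carbachol (final 1 uM, ~EC50), compound titration, 5 h at 37 °C. CCF4 loaded 1 h at RT; 460/530 nm ratio gave %activity and AC50.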

The nature of assay [11]: Stat Signaling Pathway (AID 446; active = well fitted curve in either direction with a large enough effect, not every such curve was filed as active;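 note: ME-180 cervical cancer cells given 40 pM IL-6 alongside compound; SIE-controlled beta-lactamase reporter measured as 460/530 nm FRET emission ratio; % is set by controls: 0 for no effect and ±100 for the full control effect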). An outline of the steps: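 Screening format detects activators and inhibitors alike: ME-180 SIE-bla cells stimulated at 40 pM IL-6 for 5 hrs with compound, then dual-emission beta-lactamase read at 405 nm excitation.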
Assay [12] addresses Glucocorticoid receptor (Homo sapiens) (UniProt P04150). Briefly: GR-GFP Redistribution (AID 450;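 active = compounds whose dose series gives a full or clear partial fitted curve of increased nuclear translocation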; note: potency is the fitted concentration of half-maximal effect). The note with it: U2OS GR-GFP nuclear translocation, laser cytometry, 2 h.
Assay [13] deals with Tyrosyl-DNA phosphodiesterase 1 (Homo sapiens) (UniProt Q9NUW8). Briefly: Confirmation Assay for Inhibitors of Tyrosyl-DNA Phosphodiesterase (TDP1) (AID 489007). Note: potency is the fitted concentration of half-maximal effect; nearly all actives have a fitted effect of over 40% in size. The following applies: recombinant human TDP1 enzymatic activity, dose-response. The essentials:
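Recombinant E. coli-expressed Tdp1 (1 nM final) was preincubated with compounds 15 min at room temperature, then reacted 5 min with 15 nM 5'-biotin/3'-phosphotyrosine-FITC DNA substrate; cleavage read as loss of AlphaScreen signal (10 ug/ml beads, 10 min).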

Assay [14] is described as follows: qHTS for Inhibitors of Plasmodium falciparum (DD2) proliferation (AID 504314).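 Note: parasite DNA measured by SYBR Green fluorescence after red cell lysis; plate controls were DMSO vehicle for no effect and artemisinin wells for full effect.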 An outline of the steps:
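Quantitative HTS growth inhibition: SYBR Green I binding to parasite DNA after 72 h drug exposure of infected erythrocytes (0.3% parasitemia, 2.5% hematocrit). Signals normalized per plate to inhibitor and vehicle wells.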

A short description of assay [15]: qHTS for Inhibitors of Plasmodium falciparum (GB4) proliferation (AID 504315).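 Note: 0% = DMSO vehicle and -100% = 0.29 µM artemisinin control; nearly all actives have a fitted effect of over 50% in size.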 The essentials:
(§2)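 Erythrocytes infected with P. falciparum line (0.3% parasitemia, 2.5% hematocrit final) incubated with compounds 72 h at 37 °C, 5% CO2; SYBR Green lysis buffer added, fluorescence read next day. Normalized to 0.29 uM artemisinin and DMSO.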

Assay [16] can be described thus: qHTS for Inhibitors of Plasmodium falciparum (7G8) proliferation (AID 504316).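 Note: 0% = DMSO vehicle and -100% = 0.29 µM artemisinin full kill; nearly all actives have a fitted effect of over 65% in size.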 The essentials:
as §2

Assay [17] can be described thus: qHTS for Inhibitors of Plasmodium falciparum (HB3) proliferation (AID 504318).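 Note: 0% = DMSO vehicle and -100% = artemisinin control; nearly all actives have a fitted effect of over 60% in size.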 An outline of the steps: as §2
A short description of assay [18]: qHTS for Inhibitors of Plasmodium falciparum (CP250) proliferation (AID 504320).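 Note: plate controls were DMSO vehicle for no effect and 0.29 µM artemisinin control for full effect.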 The essentials:
as §2

Sequence of Rap guanine nucleotide exchange factor 3 (Homo sapiens) (O95398 whole entry, looked up): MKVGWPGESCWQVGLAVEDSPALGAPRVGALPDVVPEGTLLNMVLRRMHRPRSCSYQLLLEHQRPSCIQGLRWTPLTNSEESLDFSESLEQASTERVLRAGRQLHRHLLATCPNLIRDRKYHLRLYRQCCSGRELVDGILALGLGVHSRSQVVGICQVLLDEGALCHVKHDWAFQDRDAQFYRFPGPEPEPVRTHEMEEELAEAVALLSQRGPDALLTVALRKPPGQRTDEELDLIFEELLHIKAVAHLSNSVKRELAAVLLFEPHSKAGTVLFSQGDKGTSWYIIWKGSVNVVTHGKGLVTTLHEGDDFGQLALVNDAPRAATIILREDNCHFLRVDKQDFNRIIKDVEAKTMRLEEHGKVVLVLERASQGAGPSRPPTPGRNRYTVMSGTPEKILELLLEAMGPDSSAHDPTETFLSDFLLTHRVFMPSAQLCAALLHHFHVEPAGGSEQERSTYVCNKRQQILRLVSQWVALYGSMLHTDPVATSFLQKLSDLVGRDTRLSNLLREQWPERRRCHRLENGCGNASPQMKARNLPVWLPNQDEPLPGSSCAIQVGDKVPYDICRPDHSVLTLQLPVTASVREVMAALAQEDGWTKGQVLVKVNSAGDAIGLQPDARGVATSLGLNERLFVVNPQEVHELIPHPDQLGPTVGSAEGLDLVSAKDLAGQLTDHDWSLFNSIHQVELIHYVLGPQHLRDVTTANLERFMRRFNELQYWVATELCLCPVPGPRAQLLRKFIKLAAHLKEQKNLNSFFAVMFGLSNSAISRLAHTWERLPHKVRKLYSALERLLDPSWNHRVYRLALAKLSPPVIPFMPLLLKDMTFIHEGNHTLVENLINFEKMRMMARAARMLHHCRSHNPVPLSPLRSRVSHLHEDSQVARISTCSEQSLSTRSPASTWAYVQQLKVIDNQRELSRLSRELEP
Sequence of Tumor susceptibility gene 101 protein (Homo sapiens) (Q99816 whole entry, looked up, the tested form may be a part): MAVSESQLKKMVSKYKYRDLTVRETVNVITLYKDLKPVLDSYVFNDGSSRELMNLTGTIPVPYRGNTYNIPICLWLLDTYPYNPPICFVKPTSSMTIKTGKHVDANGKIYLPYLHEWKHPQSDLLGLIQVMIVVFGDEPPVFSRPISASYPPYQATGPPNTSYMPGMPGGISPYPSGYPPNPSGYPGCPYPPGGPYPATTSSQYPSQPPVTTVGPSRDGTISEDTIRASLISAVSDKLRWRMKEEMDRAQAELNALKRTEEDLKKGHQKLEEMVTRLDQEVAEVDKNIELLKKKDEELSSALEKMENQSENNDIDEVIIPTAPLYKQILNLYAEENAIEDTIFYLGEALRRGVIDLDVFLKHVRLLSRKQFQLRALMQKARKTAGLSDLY
Sequence of Rap guanine nucleotide exchange factor 4 (Homo sapiens) (Q8WZA2 whole entry, looked up): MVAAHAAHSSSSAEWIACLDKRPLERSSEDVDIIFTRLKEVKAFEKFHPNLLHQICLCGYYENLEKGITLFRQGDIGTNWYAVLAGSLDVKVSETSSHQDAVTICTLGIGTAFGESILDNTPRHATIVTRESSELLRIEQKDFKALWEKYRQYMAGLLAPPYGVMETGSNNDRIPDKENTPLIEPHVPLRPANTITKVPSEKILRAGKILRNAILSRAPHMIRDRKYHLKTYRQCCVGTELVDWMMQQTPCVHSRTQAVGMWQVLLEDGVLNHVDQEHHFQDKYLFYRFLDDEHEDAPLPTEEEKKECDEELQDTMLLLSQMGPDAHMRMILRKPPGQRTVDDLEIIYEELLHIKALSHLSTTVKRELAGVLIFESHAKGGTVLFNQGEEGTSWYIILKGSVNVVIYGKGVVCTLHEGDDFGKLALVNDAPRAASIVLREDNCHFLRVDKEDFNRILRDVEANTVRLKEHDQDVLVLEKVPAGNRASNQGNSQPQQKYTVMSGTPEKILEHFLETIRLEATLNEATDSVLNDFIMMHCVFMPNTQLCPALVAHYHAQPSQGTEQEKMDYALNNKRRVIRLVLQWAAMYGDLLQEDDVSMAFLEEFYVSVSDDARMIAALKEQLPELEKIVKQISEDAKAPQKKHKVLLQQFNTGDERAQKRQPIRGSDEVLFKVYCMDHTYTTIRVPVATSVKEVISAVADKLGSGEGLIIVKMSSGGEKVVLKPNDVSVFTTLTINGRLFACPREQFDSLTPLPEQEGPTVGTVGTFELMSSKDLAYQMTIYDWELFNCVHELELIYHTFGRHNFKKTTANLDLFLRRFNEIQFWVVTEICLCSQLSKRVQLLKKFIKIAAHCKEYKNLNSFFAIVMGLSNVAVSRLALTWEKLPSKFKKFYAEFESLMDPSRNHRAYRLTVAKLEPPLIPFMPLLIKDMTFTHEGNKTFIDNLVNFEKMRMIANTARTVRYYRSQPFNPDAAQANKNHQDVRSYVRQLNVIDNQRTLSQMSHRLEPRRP
Sequence of Glucocorticoid receptor (Homo sapiens) (P04150 whole entry, looked up): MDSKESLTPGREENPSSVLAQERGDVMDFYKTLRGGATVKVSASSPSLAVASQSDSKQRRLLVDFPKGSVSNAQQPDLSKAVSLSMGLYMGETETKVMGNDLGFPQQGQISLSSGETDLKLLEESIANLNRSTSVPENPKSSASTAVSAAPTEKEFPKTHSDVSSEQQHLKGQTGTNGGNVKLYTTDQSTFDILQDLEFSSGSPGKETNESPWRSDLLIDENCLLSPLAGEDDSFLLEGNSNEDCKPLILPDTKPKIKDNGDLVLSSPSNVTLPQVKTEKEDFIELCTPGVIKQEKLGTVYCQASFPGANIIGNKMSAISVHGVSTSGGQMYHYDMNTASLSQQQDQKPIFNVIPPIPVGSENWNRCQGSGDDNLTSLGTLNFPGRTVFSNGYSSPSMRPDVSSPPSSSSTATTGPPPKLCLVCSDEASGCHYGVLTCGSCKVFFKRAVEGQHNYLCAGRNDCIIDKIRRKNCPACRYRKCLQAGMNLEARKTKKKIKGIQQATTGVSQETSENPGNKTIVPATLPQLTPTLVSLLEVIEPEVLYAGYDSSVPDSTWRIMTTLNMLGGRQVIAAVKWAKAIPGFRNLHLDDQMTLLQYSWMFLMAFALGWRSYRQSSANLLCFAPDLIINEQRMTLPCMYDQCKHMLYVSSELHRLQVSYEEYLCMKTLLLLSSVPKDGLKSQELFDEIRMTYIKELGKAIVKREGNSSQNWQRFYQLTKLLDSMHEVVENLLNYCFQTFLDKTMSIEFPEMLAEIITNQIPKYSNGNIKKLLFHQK
Sequence of Tyrosyl-DNA phosphodiesterase 1 (Homo sapiens) (Q9NUW8 whole entry, looked up): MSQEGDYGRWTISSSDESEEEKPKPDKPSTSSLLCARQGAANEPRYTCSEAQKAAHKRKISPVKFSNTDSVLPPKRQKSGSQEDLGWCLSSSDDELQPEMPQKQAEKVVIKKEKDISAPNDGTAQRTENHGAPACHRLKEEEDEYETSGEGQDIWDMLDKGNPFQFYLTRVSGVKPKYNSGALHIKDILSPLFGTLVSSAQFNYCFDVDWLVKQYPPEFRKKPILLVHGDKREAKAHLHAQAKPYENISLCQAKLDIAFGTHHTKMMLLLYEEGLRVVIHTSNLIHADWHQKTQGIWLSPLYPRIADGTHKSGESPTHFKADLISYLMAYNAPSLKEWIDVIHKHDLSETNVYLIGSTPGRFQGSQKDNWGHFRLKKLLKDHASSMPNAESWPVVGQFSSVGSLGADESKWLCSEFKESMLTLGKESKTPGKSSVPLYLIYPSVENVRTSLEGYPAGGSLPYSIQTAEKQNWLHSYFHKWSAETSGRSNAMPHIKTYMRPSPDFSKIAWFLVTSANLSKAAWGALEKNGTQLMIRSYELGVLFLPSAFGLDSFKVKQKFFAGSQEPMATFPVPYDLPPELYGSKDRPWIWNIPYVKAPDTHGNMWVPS
Sequence of Lethal(3)malignant brain tumor-like protein 1 (Homo sapiens) (Q9Y468 whole entry, looked up): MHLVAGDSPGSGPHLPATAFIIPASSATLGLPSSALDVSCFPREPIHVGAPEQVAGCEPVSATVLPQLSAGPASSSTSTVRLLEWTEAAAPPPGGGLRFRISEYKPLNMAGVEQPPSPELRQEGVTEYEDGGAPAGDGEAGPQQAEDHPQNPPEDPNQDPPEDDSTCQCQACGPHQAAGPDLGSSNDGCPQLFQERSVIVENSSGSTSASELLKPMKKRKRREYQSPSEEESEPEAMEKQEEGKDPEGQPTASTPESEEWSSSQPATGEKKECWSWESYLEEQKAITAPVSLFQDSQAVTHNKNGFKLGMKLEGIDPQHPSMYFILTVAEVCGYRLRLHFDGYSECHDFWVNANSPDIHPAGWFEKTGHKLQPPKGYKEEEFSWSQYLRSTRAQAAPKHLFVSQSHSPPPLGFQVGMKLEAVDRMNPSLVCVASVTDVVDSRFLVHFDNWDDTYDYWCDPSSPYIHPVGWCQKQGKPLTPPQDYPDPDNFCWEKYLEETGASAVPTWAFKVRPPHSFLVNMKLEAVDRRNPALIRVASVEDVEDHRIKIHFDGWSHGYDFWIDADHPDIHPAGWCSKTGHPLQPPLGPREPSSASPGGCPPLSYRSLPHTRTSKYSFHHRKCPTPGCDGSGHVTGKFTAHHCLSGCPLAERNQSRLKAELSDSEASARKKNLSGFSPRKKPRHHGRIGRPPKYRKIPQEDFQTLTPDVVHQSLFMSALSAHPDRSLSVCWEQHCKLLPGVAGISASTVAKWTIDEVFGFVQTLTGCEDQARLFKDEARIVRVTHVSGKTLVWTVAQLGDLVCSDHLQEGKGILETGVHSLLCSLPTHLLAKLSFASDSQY

Take `O=C1/C(=C/c2ccco2)Oc2c1ccc(O)c2CN1CCCCC1`: the Potency in assay [1] was 32.6 µM (active); in assay [4] it was 84.9 µM (active). In addition, the Potency result in assay [2], in assay [3], in assay [5] and in assay [6] was “inactive” each time.
`Cc1[nH]c2ccc(C(=O)OC(C)C(=O)N(C)c3ccccc3)cc2c1C` (stereo not drawn): the Potency entry in [2], in assay [3], in [4], in assay [5] and in [6] was “inactive” in each case.
Regarding `CCN(CC)c1nc2ccccc2nc1C(C#N)C(=O)NCCc1ccccc1` (stereo not drawn), the figures for the Potency in assay [1] and in [4] were 6.51 µM (active) and 84.9 µM (active), respectively. In addition, the Potency result in assay [2], in assay [3] and in assay [5] was “inactive” each time.
As for `Cc1ccc(/C=C/C(=O)Nc2ccc([N+](=O)[O-])c(NC(=O)/C=C/c3ccc(C)o3)c2)o1`, the Potency in [7] was 3.77 µM (active). In addition, in assay [8], the call was inactive. In addition, the Potency result in [2] and in assay [4] was “inactive” in each case. For the same compound, the activation in assay [3] is 6% [at 17.1 µM, percent relative to cAMP agonist control]; in assay [6], 27.5% [at 30.8 µM]. Besides, the activity change, negative = inhibition in assay [5] is 4.14% [at 30.8 µM].
For `Cc1c2cc(O)c(=O)cc-2oc2cc(O)c(O)cc12`, in [1], the Potency was 1.83 µM (active). Besides, the Potency entry in assay [2] and in assay [4] was “inactive” each time. The activation was -3.29% [at 17.1 µM, percent relative to cAMP agonist control] in assay [3] and 0.526% [at 30.8 µM] in assay [6]. In addition, the activity change, negative = inhibition in assay [5] is -2.73% [at 30.8 µM].
For `CCOC(=O)C1CCCN(c2nc3ccccc3nc2C(C#N)C(=O)OC(C)C)C1` (stereo not drawn), the activity change, negative = inhibition in [9] was -3.2% [at 17.2 µM]; in [10], -22.1% [at 17.2 µM]; in assay [5], 0.815% [at 30.8 µM]. In addition, the compound was called inactive in [11]. For the same compound, the Potency in assay [12] is more than 20.6 µM. Also, the Potency entry in assay [2] and in assay [4] was “inactive” throughout. Further, the activation in [3] is 6.19% [at 17.1 µM, percent relative to cAMP agonist control]; in [6], 36.1% [at 30.8 µM].
On to `CC1(C)Cc2c(C#N)c(N3CCN(C(=O)c4ccco4)CC3)nc(-c3ccco3)c2CS1`, for which, in assay [12], the Potency was more than 20.6 µM. The Potency result in [2], in assay [3], in assay [4], in assay [5] and in [6] was “inactive” throughout.
Take `O=C(NNC(=O)c1cc2cc(Br)ccc2oc1=O)c1ccc(O)cc1O`: in [13], the Potency is 56.2 µM (active). The Potency entry in assay [2], in assay [3], in [4] and in assay [5] was “inactive” each time.
On to `CCCC[C@H]1COCCS(=O)(=O)N1Cc1ccc(Br)cc1`, for which the Potency entry in assay [2], in [3], in assay [4] and in [6] was “inactive” each time.
Turning to `COC(=O)C1=C(C)N(Cc2ccccc2)C(=O)N[C@H]1c1cccc(C(F)(F)F)c1`, the call in assay [14], in assay [15], in assay [16], in assay [17] and in assay [18] was inactive. Moreover, the Potency entry in [2] and in [4] was “inactive” each time. For the same compound, the activation is 7.76% [at 17.1 µM, percent relative to cAMP agonist control] in assay [3] and 10.2% [at 30.8 µM] in [6]. In assay [5], the activity change, negative = inhibition was -21.1% [at 30.8 µM].
